Results: PubChem BioAssay (NCATS)
Inconclusive results are not listed. The source made the active and inactive calls. Calls follow the shape of the dose curve; as a rule, active = well fitted cell-killing curve with a large enough effect; inconclusive = small, poorly fitted or top-dose-only effect, or effect the other way; inactive = no such curve, though single readings can be large or run the other way.

Tests used:
[1] = Quantitative High-Throughput drug screen in 47 multiple myeloma cell lines against the NCATS MIPE library collection: OCIMY1_PLB cell viability assay (AID 1918979); also: nearly all actives have a fitted effect of over 35% in size;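 as to viability: 100% = DMSO-only wells and 0% = cell-free media-only wells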
Summary of the method: (§1)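 MIPE 4.0 approved/investigational drugs; 500 cells/well; 48 h 37 °C humidified 5% CO2; CTG luminescence readout; DMSO = 100%, media = 0% viability.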

[2] = Quantitative High-Throughput drug screen in 47 multiple myeloma cell lines against the NCATS MIPE library collection: LP1_DSMZ cell viability assay (AID 1918982); also: nearly all actives have a fitted effect of over 35% in size
Summary of the method: as §1

[3] = Quantitative High-Throughput drug screen in 47 multiple myeloma cell lines against the NCATS MIPE library collection: L363_DSMZ cell viability assay (AID 1918984); also: nearly all actives have a fitted effect of over 40% in size
Summary of the method: as §1

[4] = Quantitative High-Throughput drug screen in 47 multiple myeloma cell lines against the NCATS MIPE library collection: OCIMY5_PLB cell viability assay (AID 1918988); also: nearly all actives have a fitted effect of over 65% in size
Summary of the method: as §1

[5] = Quantitative High-Throughput drug screen in 47 multiple myeloma cell lines against the NCATS MIPE library collection: OPM1_PLB cell viability assay (AID 1918989); also: nearly all actives have a fitted effect of over 40% in size
Summary of the method: as §1

[6] = Quantitative High-Throughput drug screen in 47 multiple myeloma cell lines against the NCATS MIPE library collection: XG1_PLB cell viability assay (AID 1919866); also: nearly all actives have a fitted effect of over 35% in size
Summary of the method: as §1

[7] = Quantitative High-Throughput drug screen in 47 multiple myeloma cell lines against the NCATS MIPE library collection: VP6_DJ cell viability assay (AID 1919867); also: nearly all actives have a fitted effect of over 40% in size;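 as to viability (% of DMSO): 100% = DMSO-only wells and 0% = wells with media alone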
Summary of the method: as §1

[8] = Quantitative High-Throughput drug screen in 47 multiple myeloma cell lines against the NCATS MIPE library collection: PCM6_Riken cell viability assay (AID 1919870); also: nearly all actives have a fitted effect of over 30% in size
Summary of the method: as §1

[9] = Quantitative High-Throughput drug screen in 47 multiple myeloma cell lines against the NCATS MIPE library collection: RPMI8226_ATCC cell viability assay (AID 1919871); also: nearly all actives have a fitted effect of over 30% in size
Summary of the method: as §1

[10] = Quantitative High-Throughput drug screen in 47 multiple myeloma cell lines against the NCATS MIPE library collection: OPM2_DSMZ cell viability assay (AID 1919872); also: nearly all actives have a fitted effect of over 30% in size
Summary of the method: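 Primary qHTS used for cherry-picking: cells at 500/well, library compounds for 48 h (37C, 5% CO2), luminescent ATP assay.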

[11] = Quantitative High-Throughput drug screen in 47 multiple myeloma cell lines against the NCATS MIPE library collection: MM1S_ATCC cell viability assay (AID 1918980); also: nearly all actives have a fitted effect of over 45% in size
Summary of the method: as §1

[12] = Quantitative High-Throughput drug screen in 47 multiple myeloma cell lines against the NCATS MIPE library collection: MM1R_ATCC cell viability assay (AID 1918981); also: nearly all actives have a fitted effect of over 35% in size
Summary of the method: as §1

[13] = Quantitative High-Throughput drug screen in 47 multiple myeloma cell lines against the NCATS MIPE library collection: KMS28PE_JCRB cell viability assay (AID 1918983); also: nearly all actives have a fitted effect of over 35% in size
Summary of the method: as §1

[14] = Quantitative High-Throughput drug screen in 47 multiple myeloma cell lines against the NCATS MIPE library collection: KMS34_JCRB cell viability assay (AID 1918985); also: nearly all actives have a fitted effect of over 40% in size
Summary of the method: as §1

[15] = Quantitative High-Throughput drug screen in 47 multiple myeloma cell lines against the NCATS MIPE library collection: OCIMY7_PLB cell viability assay (AID 1918987); details: OCI-MY7 myeloma viability, CellTiter-Glo ATP, 48 h; viability (% of DMSO): at 45.8 µM (top of the series); also: nearly all actives have a fitted effect of over 65% in size
Summary of the method: as §1

[16] = Quantitative High-Throughput drug screen in 47 multiple myeloma cell lines against the NCATS MIPE library collection: SKMM1_PLB cell viability assay (AID 1919863); details: SKMM1 myeloma viability, CellTiter-Glo ATP, 48 h; viability: hits give low values; also: nearly all actives have a fitted effect of over 35% in size
Summary of the method: as §1

[17] = Quantitative High-Throughput drug screen in 47 multiple myeloma cell lines against the NCATS MIPE library collection: XG6_PLB cell viability assay (AID 1919865); also: nearly all actives have a fitted effect of over 40% in size
Summary of the method: as §1

[18] = Quantitative High-Throughput drug screen in 47 multiple myeloma cell lines against the NCATS MIPE library collection: UTMC2_PLB cell viability assay (AID 1919868); details: CellTiter-Glo ATP luminescence, 48 h; viability (% of DMSO control): at 45.8 µM (top of the series); also: nearly all actives have a fitted effect of over 55% in size;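 as to viability (% of DMSO control): 100% = DMSO-only wells and 0% = media-only wells without cells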
Summary of the method: as §1

[19] = Quantitative High-Throughput drug screen in 47 multiple myeloma cell lines against the NCATS MIPE library collection: PE2_PLB cell viability assay (AID 1919869); also: nearly all actives have a fitted effect of over 35% in size
Summary of the method: as §1

[20] = Quantitative High-Throughput drug screen in 47 multiple myeloma cell lines against the NCATS MIPE library collection: U266_ATCC cell viability assay (AID 1919864); also: nearly all actives have a fitted effect of over 35% in size;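 as to viability (% of DMSO control): 0% = media-only wells without cells and 100% = DMSO-only wells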
Summary of the method: as §1
Potency is read from the fitted curve at half-maximal effect.

CC[C@H]1OC(=O)[C@H](C)[C@@H](O[C@H]2C[C@@](C)(OC)[C@@H](O)[C@H](C)O2)[C@H](C)[C@@H](O[C@@H]2O[C@@H](C)C[C@H](N(C)C)[C@@H]2O)[C@](C)(O)C[C@@H](C)C(=O)[C@H](C)[C@@H](O)[C@]1(C)O
active: Potency [6] 4.18 µM
inactive: Potency [1] | Potency [2] | Potency [3] | Potency [4] | Potency [5] | Potency [7] | Potency [8] | Potency [9] | Potency [10]

C=C1C(=O)O[C@H]2[C@@H]1CCC(C)=CCC[C@@]1(C)O[C@@H]21
active: Potency [11] 5.9 µM | Potency [12] 3.72 µM | Potency [2] 5.9 µM | Potency [13] 7.43 µM | Potency [3] 9.35 µM | Potency [14] 2.09 µM | Potency [15] 0.526 µM | Potency [4] 4.18 µM | Potency [16] 16.6 µM | Potency [17] 5.9 µM | Potency [6] 2.64 µM | Potency [7] 4.18 µM | Potency [18] 4.69 µM | Potency [19] 3.32 µM | Potency [8] 3.32 µM | Potency [9] 5.26 µM | Potency [10] 5.9 µM

Nc1ccn(C[C@@H](CO)OCP(=O)(O)O)c(=O)n1
inactive: Potency [1] | Potency [2] | Potency [13] | Potency [14] | Potency [20] | Potency [17] | Potency [7] | Potency [9]

COc1ccc2c(c1OC)C(=O)OC2[C@H]1c2c(cc3c(c2OC)OCO3)CCN1C (stereo partly specified)
active: Potency [11] 0.332 µM | Potency [12] 0.418 µM | Potency [2] 0.132 µM | Potency [13] 0.0526 µM | Potency [3] 0.0743 µM | Potency [14] 0.0372 µM | Potency [4] 0.0235 µM | Potency [5] 0.469 µM | Potency [16] 0.0235 µM | Potency [20] 1.66 µM | Potency [17] 0.0469 µM | Potency [6] 0.0418 µM | Potency [7] 0.0743 µM | Potency [18] 0.132 µM | Potency [19] 0.372 µM | Potency [8] 0.469 µM | Potency [9] 3.72 µM | Potency [10] 0.0662 µM

C[C@H](NC(=O)C(C#N)=Cc1cccc(Br)n1)c1ccccc1
active: Potency [11] 8.33 µM | Potency [12] 2.09 µM | Potency [2] 5.9 µM | Potency [13] 3.72 µM | Potency [3] 11.8 µM | Potency [14] 7.43 µM | Potency [15] 0.743 µM | Potency [4] 2.64 µM | Potency [16] 3.72 µM | Potency [20] 6.62 µM | Potency [17] 2.35 µM | Potency [6] 2.09 µM | Potency [7] 2.35 µM | Potency [18] 3.32 µM | Potency [19] 2.64 µM | Potency [8] 2.09 µM | Potency [9] 4.18 µM | Potency [10] 7.43 µM

CCN1CCN(C(=O)N[C@H](C(=O)N[C@@H]2C(=O)N3C(C(=O)O)=C(CSc4nnnn4C)CS[C@@H]23)c2ccc(O)cc2)C(=O)C1=O
inactive: Potency [1] | Potency [2] | Potency [15] | Potency [4] | Potency [5] | Potency [6] | Potency [10]

COC(=O)[C@@H]1[C@H]2C[C@@H]3c4[nH]c5ccccc5c4CCN3C[C@@H]2CC[C@@H]1O
inactive: Potency [11] | Potency [12] | Potency [2] | Potency [13] | Potency [3] | Potency [15] | Potency [5] | Potency [17] | Potency [6] | Potency [18] | Potency [19] | Potency [8] | Potency [9] | Potency [10]

Nc1nc(N)c2nc(-c3cccc(O)c3)c(-c3cccc(O)c3)nc2n1
active: Potency [11] 14.8 µM | Potency [12] 18.7 µM | Potency [2] 23.5 µM | Potency [13] 26.4 µM | Potency [3] 3.72 µM | Potency [14] 14.8 µM | Potency [15] 0.372 µM | Potency [4] 18.7 µM | Potency [20] 18.7 µM | Potency [17] 3.32 µM | Potency [6] 4.18 µM | Potency [7] 3.32 µM | Potency [18] 3.72 µM | Potency [8] 2.64 µM

O=C1CSC(=O)N1C(CCc1ccncc1)COc1ccc(-c2cccc([N+](=O)[O-])c2)cc1 (stereo unspecified)
active: Potency [11] 0.935 µM | Potency [12] 2.35 µM | Potency [2] 5.9 µM | Potency [13] 9.35 µM | Potency [14] 8.33 µM | Potency [15] 20.9 µM | Potency [4] 2.35 µM | Potency [20] 8.33 µM | Potency [17] 13.2 µM | Potency [7] 4.18 µM | Potency [19] 16.6 µM | Potency [9] 7.43 µM
inactive: Potency [3]

C=CCNC1=C2C[C@@H](C)C[C@H](OC)[C@@H](O)[C@@H](C)C=C(C)[C@H](OC(N)=O)[C@@H](OC)C=CC=C(C)C(=O)NC(=CC1=O)C2=O
active: Potency [1] 1.05 µM | Potency [2] 5.9 µM | Potency [3] 0.0264 µM | Potency [14] 0.235 µM | Potency [15] 0.833 µM | Potency [4] 0.526 µM | Potency [5] 1.32 µM | Potency [16] 0.833 µM | Potency [20] 0.833 µM | Potency [17] 2.64 µM | Potency [6] 0.662 µM | Potency [7] 0.264 µM | Potency [18] 1.32 µM | Potency [19] 4.18 µM | Potency [8] 1.48 µM | Potency [9] 1.05 µM | Potency [10] 2.35 µM

Cn1cnc2c(F)c(Nc3ccc(Br)cc3F)c(C(=O)NOCCO)cc21
active: Potency [17] 0.0132 µM
inactive: Potency [1] | Potency [2] | Potency [13] | Potency [4] | Potency [5] | viability [16] 115% | Potency [20] | Potency [8] | Potency [9]

CS(=O)(=O)N1CCc2c(-c3cnc(N)nc3)nc(N3CCOCC3)nc21
active: Potency [11] 0.235 µM | Potency [12] 0.209 µM | Potency [2] 0.0332 µM | Potency [13] 0.118 µM | Potency [14] 0.833 µM | Potency [4] 0.332 µM | Potency [5] 0.332 µM | Potency [20] 0.296 µM | Potency [17] 0.743 µM | Potency [6] 0.372 µM | Potency [7] 0.418 µM | Potency [18] 0.001 µM | Potency [19] 0.296 µM | Potency [8] 5.26 µM | Potency [10] 1.05 µM
